# Experimental data taken from PubChem BioAssay AID362 (NMMLSC, 2006).
# Among all 4,300 compounds or so, about 60 (1%) were called active. Shown is part of a subset that was picked to be rich in actives. Unmarked numbers belong to inactive results.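 Rule for the calls: active = inhibition of labelled peptide binding to the formyl peptide receptor of at least 65%; inactive = the rest.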
# Biological target: fMet-Leu-Phe receptor (Homo sapiens) (UniProt P21462)
# Assay: small-molecule ligands of human FPR – U937-FPR cells, fMLFK-FITC, flow cytometry, primary screen (AID 362);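 for inhibition: plate controls were buffer control wells for no effect and unlabeled fMLFF blocking peptide for full effect; higher means less cell fluorescence so more probe displaced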
# Details: fMLFK-FITC displacement; hits give high values, concentration not given here
# Chain of fMet-Leu-Phe receptor (Homo sapiens) (P21462 whole entry, looked up): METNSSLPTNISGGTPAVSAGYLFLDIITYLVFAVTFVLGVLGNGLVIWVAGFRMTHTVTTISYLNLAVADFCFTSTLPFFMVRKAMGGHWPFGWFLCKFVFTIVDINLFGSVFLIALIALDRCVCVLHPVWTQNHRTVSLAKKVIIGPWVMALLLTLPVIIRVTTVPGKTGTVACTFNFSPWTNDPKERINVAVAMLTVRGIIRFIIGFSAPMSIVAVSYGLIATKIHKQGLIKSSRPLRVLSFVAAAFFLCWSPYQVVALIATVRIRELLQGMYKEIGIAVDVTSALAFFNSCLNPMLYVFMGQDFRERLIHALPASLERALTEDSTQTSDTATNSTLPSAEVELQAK
row,SMILES,inhibition
1,CC1(C)CC(=O)C(C(c2ccco2)C2C(=O)CC(C)(C)CC2=O)C(=O)C1,30.9%
2,CCOc1ccc(C2C(C(=O)OC(C)C)=C(C)NC3=C2C(=O)C(C(=O)OC)C(C)C3)cc1 (stereo not drawn),13.6%
3,CCOc1cc2oc(C(F)(F)F)c(Oc3ccccc3)c(=O)c2cc1CC,27.9%
4,O=C(O)C1CCCCC1C(=O)N1CCN(C/C=C/c2ccccc2)CC1 (stereo not drawn),inactive
5,COc1ccc(C(C2C(=O)CC(C)(C)CC2=O)C2C(=O)CC(C)(C)CC2=O)cc1OC,24.6%
6,CCCCc1cc(=O)oc2cc(OCC(=O)OCC)c(Cl)cc12,inactive
7,CC(C)(C)c1cc(Nc2ccccc2[N+](=O)[O-])cc(C(C)(C)C)c1O,20.9%
8,CCOC(=O)C1=C(C)C2C3C(=O)N(c4cccc5ccccc45)C(=O)C3C1(C)C1C(=O)N(c3cccc4ccccc34)C(=O)C21 (stereo not drawn),13.4%
9,CC1=C(C(=O)OC2CCCCC2)C(c2ccc(Cl)c([N+](=O)[O-])c2)C2=C(CCCC2=O)N1 (stereo not drawn),inactive
10,Cc1cc(C)c(S(=O)(=O)NCC2CCC(C(=O)NCC3CCCO3)CC2)c(C)c1 (stereo not drawn),inactive
11,O=c1oc2cc(O)ccc2c2c1CCC2,7%
12,CCC(C)C(Nc1ncnc2sc3c(c12)CCC3)C(=O)O (stereo not drawn),0.8%
13,CCOCCOC(=O)C1=C(C)NC2=C(C(=O)C(C(=O)OC)C(C)C2)C1c1cccc(Cl)c1 (stereo not drawn),30.9%
14,CCOC(=O)c1c(NC(=O)C2C3CCC(C3)C2C(=O)O)sc(C)c1-c1ccc(C(C)(C)C)cc1 (stereo not drawn),63.6%
15,CCCc1cc(=O)oc2cc(OCC(=O)OCC)cc(OCC(=O)OCC)c12,inactive
16,CCOC(=O)c1c(NC(=O)C2C3CCC(C3)C2C(=O)O)sc(C)c1-c1ccc(Cl)cc1 (stereo not drawn),45.9%
17,COC(=O)c1c(-c2cccc(C)c2)csc1NC(=O)C1CCCCC1C(=O)O (stereo not drawn),68.9% (active)
18,O=S(=O)(NC1CCCCCCC1)c1cccc2nsnc12,inactive
19,COc1ccccc1C1Nc2c(C(=O)O)cccc2C2C3CCC(C3)C12 (stereo not drawn),20.9%
20,CC1=C(C)CS(=Nc2ccccc2[N+](=O)[O-])N(S(=O)(=O)c2ccccc2)C1 (stereo not drawn),inactive

row,SMILES,inhibition
1,COc1ccc(C(=O)NCC2(c3ccc(OC)c(OC)c3)CCCC2)cc1,inactive
2,CCOC(=O)c1c(NC(=O)C2C3C=CC(CC3)C2C(=O)O)sc2c1CCCC2 (stereo not drawn),4.5%
3,CCCOC(=O)c1c(NC(=O)C2CCCCC2C(=O)O)sc2c1CCC(C)C2 (stereo not drawn),23.4%
4,COc1cccc(C(=O)Oc2ccc(C(C3=C(O)CC(C)(C)CC3=O)C3=C(O)CC(C)(C)CC3=O)cc2OC)c1,86.9% (active)
5,O=C(CCCCCn1c(SCC(=O)NCc2ccccc2)nc2ccccc2c1=O)NCc1ccco1,3.6%
6,O=S(=O)(NC1CCCC1)c1cccc2nsnc12,inactive
7,CCOc1cc(C2C(C(=O)OC3CCCCCC3)=C(C)NC3=C2C(=O)CC(C)(C)C3)cc([N+](=O)[O-])c1O (stereo not drawn),40.2%
8,COc1ccc(C(C2C(=O)CC(C)(C)CC2=O)C2C(=O)CC(C)(C)CC2=O)cc1COCC(F)(F)F,34.1%
9,CCOc1cc(C2C(C(=O)OC3CCCCCC3)=C(C)NC3=C2C(=O)CCC3)cc([N+](=O)[O-])c1O (stereo not drawn),66.4% (active)
10,Cc1sc2ncn(CC(=O)NCc3cccnc3)c(=O)c2c1S(=O)(=O)N1CCC(C)CC1,inactive
11,CC1(C)CC(=O)C(C(c2ccc3ccccc3c2)C2C(=O)CC(C)(C)CC2=O)C(=O)C1,80.9% (active)
12,CC(C)CN(CC(C)C)S(=O)(=O)c1ccc(C(=O)Nc2cccc(-c3nc4ccccc4[nH]3)c2)cc1,4.7%
13,CC(=O)c1ccc(N2CCN(C(=O)c3cn(CC(C)C)c(=O)c4c3c3ccccc3n4C)CC2)cc1,2.2%
14,CCSCCOC(=O)C1=C(C)NC2=C(C(=O)C(C(=O)OC)C(C)C2)C1c1cccc(F)c1 (stereo not drawn),5.8%
15,CCCOC(=O)c1c(NC(=O)C2CCCCC2C(=O)O)sc2c1CCC2 (stereo not drawn),47.3%
16,COc1cc2c(C(=O)N(C)c3cccc(C(F)(F)F)c3)cn(CC(C)C)c(=O)c2cc1OC,inactive
17,CCCCCOC(=O)c1cccc(N2C(=O)C3C4CCC(C4)C3C2=O)c1 (stereo not drawn),inactive
18,CC1(C)CC(=O)C2=C(C1)Nc1[nH]n(-c3ccccc3)c(=O)c1C2c1ccccc1Cl (stereo not drawn),70.6% (active)
19,Cc1ccc2nc3c(cc(C(=O)NCc4ccco4)c(=N)n3C3CCCC3)c(=O)n2c1,inactive
20,COc1ccc(OC)c(C2/C(=C(\O)c3ccc(F)cc3)C(=O)C(=O)N2CCCCCC(=O)O)c1 (stereo not drawn),84.5% (active)

row,SMILES,inhibition
1,CCOC(=O)c1cnc2ccc(OC)cc2c1NC1CCCCC1,99.3% (active)
2,CCOc1ccc2c(c1)C(C)=CC(C)(C)N2C(=O)C(C)N1C(=O)c2ccccc2C1=O (stereo not drawn),inactive
3,CCOC(=O)Oc1ccc2c(=O)c(Oc3cccc(C)c3)c(C(F)(F)F)oc2c1,inactive
4,CCOC(=O)C(CC)Oc1ccc2c3c(c(=O)oc2c1C)CCC3 (stereo not drawn),inactive
5,CCCOC(=O)c1c(NC(=O)C2CCCCC2C(=O)O)sc(C)c1C (stereo not drawn),35.7%
6,CC1(C)CC(=O)C2=C(C1)OC(N)=C(C#N)C2(C)C,inactive
7,CCSCCOC(=O)C1=C(C)NC2=C(C(=O)C(C(=O)OC)C(C)C2)C1c1c(F)cccc1Cl (stereo not drawn),inactive
8,CCCOCCOC(=O)C1=C(C)NC2=C(C(=O)C(C(=O)OC)C(C)C2)C1c1cccc(OC)c1 (stereo not drawn),37.6%
9,O=C(O)c1ccc([N+](=O)[O-])c2c1NC(C(=O)O)C1CC=CC21 (stereo not drawn),inactive
10,CCCc1cc2c(=O)c(-c3ccc(C(=O)OCC)o3)c(C(=O)OCC)oc2cc1OC(C)=O,96% (active)
11,CCCN(CCC)Cc1c(O)ccc2c(=O)c(Oc3cc(C)cc(C)c3)c(C(F)(F)F)oc12,17.9%
12,CCCc1cc(=O)oc2cc(OC(C)=O)cc(OC(C)=O)c12,77.3% (active)
13,CCOc1cc2c(C(=O)N3CCN(c4ccccn4)CC3)cn(CC(C)C)c(=O)c2cc1OCC,3.9%
14,CC1(C)CC(=O)C(C(c2cccc([N+](=O)[O-])c2)C2C(=O)CC(C)(C)CC2=O)C(=O)C1,78.4% (active)
15,COC(=O)C1C(=O)C2=C(CC1C)NC(C)=C(C(=O)OCCOC(C)C)C2c1ccc(F)cc1 (stereo not drawn),14.3%
16,COC(=O)C1C(=O)C2=C(CC1C)NC(C)=C(C(=O)OCCOC(C)C)C2c1ccc(OC)cc1 (stereo not drawn),76.1% (active)
17,CC(C)C(C(=O)O)n1c(O)c(C2=c3ccccc3=NC2=O)sc1=S (stereo not drawn),106% (active)
18,CCCOCCOC(=O)C1=C(C)NC2=C(C(=O)C(C(=O)OC)C(C)C2)C1c1ccc(N(C)C)cc1 (stereo not drawn),78.6% (active)
